Measurements taken from PubChem BioAssay.
“And” between values parts separate entries of the source, which are not always exact repeats. Equal values may be shown once. The source made the active and inactive calls. Unless noted, no stated cut-off is given here; in the data, active means parasite load remaining mostly below about 12% (no sharp cut-off); inactive means mostly above about 10%.

Experiments:
[1] = liver-stage malaria parasite growth inhibition, primary screen, cell-based, HepG2, luciferase luminescence, HepG2 viability (AID 624349);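 further: 100% = mean of DMSO negative control wells on the same plate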; details: P. berghei liver stage in HepG2, luciferase luminescence, concentration not given here; parasite load remaining: stronger effect = lower value; viability: measured here: HepG2 viability without parasites
[2] = sensitizers of A549 cells to miR-34 induction, primary screen, imaging, A549 dox-inducible miR-34, nuclei and caspase counts (AID 1347080;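 active means compounds whose cell count with miR-34 switched on is under 0.7 times the count with it off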); details: A549 miR-34 inducible, Hoechst nuclei count, 48 h
[3] = hESC survival regulators, cell-based (AID 493140; call rule not given here;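 further: cells exposed to compounds for four days before counting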); details: human embryonic stem cell survival screen; stronger effect = higher value
[4] = stronger effect = lower value, cell number ratio, induced over uninduced
[5] = measured here: relative caspase fold change +Dox/-Dox
[6] = measured here: total cells with miR-34 induction, stronger effect = lower value
[7] = measured here: total cells without miR-34 induction

Structure (SMILES) | parasite load remaining [1] | viability [1] | fold change [2, 4] | fold change [2, 5] | cell count [2, 6] | cell count [2, 7] | survival [3] | fold change ([2]; stronger effect = lower value)
NCCC(O)C(=O)N[C@@H]1C[C@H](N)[C@@H](OC2O[C@H](CN)[C@@H](O)[C@H](O)[C@H]2N)[C@H](OC2O[C@H](CO)C(O)[C@H]2O)[C@H]1O (stereo partly drawn) | 106% (inactive) | 91% | 0.815 (inactive) | 1.54 | 7990 | 9800 |  | 
CCN1C[C@]2(C)CC[C@H](O)[C@]34C1[C@H](C[C@H]23)[C@@]1(O)C[C@H](OC)[C@H]2C[C@@H]4[C@@H]1C2O (stereo partly drawn) | 57.3% (inactive) | 100% | 0.863 (inactive) | 1.17 | 9000 | 10400 |  | 
COc1cc2c(cc1O)[C@@H]1Cc3ccc(OC)c(O)c3CN1CC2 | 152% (inactive) | 92.5% | 0.78 (inactive) | 1.3 | 2600 | 3330 |  | 
CCN1C[C@]2(C)CC[C@H](OC)[C@@]34C1[C@]1(OCO[C@@]15C[C@H](OC)[C@H]1C[C@]3(O)[C@@H]5[C@H]1OC)[C@@H](OC(C)=O)[C@H]24 | 91.7% (inactive) | 96.9% | 0.951 (inactive) | 0.675 | 10000 | 10500 |  | 
CC(=O)O[C@H]1C[C@H](O[C@H]2[C@@H](O)C[C@H](O[C@H]3[C@@H](O)C[C@H](O[C@H]4CC[C@@]5(C)[C@H](CC[C@]6(C)[C@]5(C)C[C@@H](O)[C@]5(C)[C@@H](C7=CC(=O)OC7)CC[C@@]56O)C4)O[C@@H]3C)O[C@@H]2C)O[C@H](C)[C@H]1O[C@@H]1O[C@H](CO)[C@@H](O)[C@H](O)[C@H]1O | 0.31% (inactive) | 66.6% | 0.992 (inactive) | 1.14 | 808 | 815 |  | 
C=C1C/C(=C/C)C(=O)O[C@@H]2CCN3CC=C(COC(=O)[C@]1(C)O)[C@H]23 | 91.1% (inactive) and 73.7% (inactive) | 125% and 77.7% |  | 1.73 | 9540 | 10800 | 10.6 (inactive) | 0.88 (inactive)
C[C@H]1CCC2(NC1)O[C@H]1C[C@H]3[C@@H]4CC[C@H]5C[C@@H](O[C@@H]6O[C@H](CO)[C@H](O[C@@H]7O[C@H](CO)[C@@H](O)[C@H](O[C@@H]8OC[C@@H](O)[C@H](O)[C@H]8O)[C@H]7O[C@@H]7O[C@H](CO)[C@@H](O)[C@H](O)[C@H]7O)[C@H](O)[C@H]6O)CC[C@]5(C)[C@H]4CC[C@]3(C)[C@H]1[C@@H]2C (stereo partly drawn) | 1.56% (inactive) | 9.75% | 0.761 (inactive) | 0.652 | 430 | 564 |  | 
